HEK293 cAMP ctrl – parental HEK293 cAMP activation (counter-screen); parental HEK293 CNG cAMP sensor, membrane potential fluorescence; Potency, µM (highest dose often 57.1 µM), for the others: top-dose activation, usual class: activators; 2.5% of 73,000 active; also: % of control where 0% means no effect; nearly all actives have a fitted effect of over 55% in size
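Counterscreen for endogenous-receptor signalling: CNG-channel HEK 293 cells report cAMP rise by membrane depolarization. After 60 min dye equilibration with 100 uM RO 20-1724, compounds incubated 30 min before bottom-read fluorescence at 590 nm.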
IkB sig inh – suppresses IkB signaling in ABC-DLBCL reporter cells; ABC-DLBCL IkBa-CBG/CBR dual luciferase ratio, 4 h; response scale: scaled: untreated 0%, proteasome inhibitor 100%; Potency, µM (doses to about 57.1 µM), for the others: at the top dose IkBa stabilization activation; 0.04% of 110,000 active; AID 445; active = well fitted curve in the direction sought with a large enough effect in the signal ratio, not every such curve was filed as active; inconclusive = small, poorly fitted or top-dose-only effect, or a change in a side signal; the % refers to the signal ratio;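 also: the direction sought is a rising ratio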
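In this assay, an IκBα–CBG68 fusion accumulates when IKK-driven degradation is blocked; native CBR normalizes for cell number. OCI-Ly3 cells were treated 4 h with compound and doxycycline, then green and red light read after Chroma-Glo addition.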
ERK AVP block – blocks ERK signaling stimulated by vasopressin; HEK293-V1b, vasopressin-stimulated pERK AlphaScreen; Potency, µM (highest dose often 57.5 µM), inactives show at the highest dose activity, negative = inhibition, usual class: inhibitors; 0.99% of 72,000 active; also: % is scaled to controls: 0 for no effect and ±100 for the full control effect; nearly all actives have a fitted effect of over 55% in size
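V1b-HEK293 cells; cpd 30 min 37C; 25 nM vasopressin 5 min; lyse 10 min; AlphaScreen beads 5 hr RT. Normalized to DMSO basal and 25 nM vasopressin; AC50 by Hill fit.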
CRE Fsk mod – CRE-bla signaling modulation under forskolin stimulation; CHO CRE-bla reporter (cAMP response element driving beta-lactamase), forskolin EC10, beta-lactamase ratio; Potency, µM (highest dose often 38.2 µM), for inactives: top-dose activity change, negative = inhibition, usual class: activators; 2.5% of 71,000 active; active = well fitted activation curve with a large enough effect in the signal ratio, with a control signal flat, not every such curve was filed as active; inconclusive = small, poorly fitted or top-dose-only effect, or effect the other way, or a change in a side signal; the % refers to the signal ratio; also: % of control where 0% means no effect
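Modulation of forskolin signalling: compounds in titration series added with EC10 NKH 477 to CHO cells carrying a CRE-driven beta-lactamase reporter, 3 h, 37C. CCF4 FRET ratio (460/530 nm, ex 405 nm) gives %activity and AC50.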
TSHR agonist – activates the human thyroid stimulating hormone receptor. P16473. HEK293-CNG-TSHR cells (CNG channel as cAMP sensor), membrane potential dye, cAMP. Potency, µM (titrated, usually from 57.1 µM), inactives show at the top dose activation, most hits filed as activators. 0.48% of 73,000 active. AID 926; active = well fitted activation curve with a large enough effect in the main read-out, with a control signal flat, not every such curve was filed as active; inconclusive = small, poorly fitted or top-dose-only effect, or a change in a side signal; inactive = no such curve, though single readings can be large or run the other way; % of control where 0% means no effect;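 also: the control signal comes from parental cells without the receptor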
Target sequence (P16473 whole entry, looked up): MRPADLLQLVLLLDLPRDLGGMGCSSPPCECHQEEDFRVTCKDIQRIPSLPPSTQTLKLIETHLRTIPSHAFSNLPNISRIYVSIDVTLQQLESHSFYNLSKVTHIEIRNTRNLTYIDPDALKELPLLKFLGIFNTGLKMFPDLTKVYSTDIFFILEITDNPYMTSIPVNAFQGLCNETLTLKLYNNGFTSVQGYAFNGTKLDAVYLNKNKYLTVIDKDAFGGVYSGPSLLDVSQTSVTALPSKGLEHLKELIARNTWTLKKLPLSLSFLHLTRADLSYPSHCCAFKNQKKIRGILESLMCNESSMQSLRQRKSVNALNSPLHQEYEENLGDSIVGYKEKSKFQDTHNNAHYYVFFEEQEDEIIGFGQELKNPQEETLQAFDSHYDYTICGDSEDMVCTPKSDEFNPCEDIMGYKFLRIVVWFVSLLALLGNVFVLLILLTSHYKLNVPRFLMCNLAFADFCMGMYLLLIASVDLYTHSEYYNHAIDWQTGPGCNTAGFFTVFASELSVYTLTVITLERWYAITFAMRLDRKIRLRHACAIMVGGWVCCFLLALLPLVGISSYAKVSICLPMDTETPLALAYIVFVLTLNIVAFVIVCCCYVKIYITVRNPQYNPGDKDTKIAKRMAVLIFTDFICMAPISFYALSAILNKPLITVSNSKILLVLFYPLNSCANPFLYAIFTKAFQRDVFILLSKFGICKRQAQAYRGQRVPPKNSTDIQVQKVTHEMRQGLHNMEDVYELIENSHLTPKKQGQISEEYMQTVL
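HEK 293 cells stably expressing TSHR and a modified CNG channel, with CNG-only parental cells as counterscreen, were preloaded 60 min at room temperature with membrane potential dye containing 100 uM RO 20-1724. Compound exposure was 30 min, and depolarization was read as fluorescence at 590 nm.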
* hit, by the source's call; ? = inconclusive; . = not tested or not shown; ! = a repeat was not active; [ ] = dose if it differs, or a comment. Only some compounds are listed: those with a hit (about 3.6% of all), similar ones and a draw of the others. Unless noted, calls follow the shape of the dose curve; as a rule, active = well fitted curve in the direction sought with a large enough effect; inconclusive = small, poorly fitted or top-dose-only effect, or another doubt; inactive = no such curve, though single readings can be large; an effect the other way counts as inactive or inconclusive. Potency is read from the fitted curve at half-maximal effect.

SMILES	HEK293 cAMP ctrl	IkB sig inh	ERK AVP block	CRE Fsk mod	TSHR agonist
Cc1cccc(-c2nc3ccccc3c(=O)n2-n2cccc2)c1	4µM*	-1%	?	?	?
CC1CC[C@@]2(OC1)O[C@@H]1[C@@H](O)[C@H]3C4CC[C@H]5C[C@@H](O[C@@H]6O[C@H](CO)[C@H](O[C@@H]7O[C@H](CO)[C@@H](O)[C@H](O[C@@H]8OC[C@@H](O)[C@H](O)[C@H]8O)[C@H]7O[C@@H]7O[C@H](CO)[C@@H](O)[C@H](O[C@@H]8O[C@H](CO)[C@@H](O)[C@H](O)[C@H]8O)[C@H]7O)[C@H](O)[C@H]6O)[C@H](O)C[C@]5(C)C4CC[C@]3(C)[C@H]1[C@@H]2C (stereo partly specified)	.	.	40µM*	.	.
CCCn1c(C)c(C(=O)c2cccc3ccccc23)c2ccccc21	13µM*	?	35%	?	?
COC(=O)C(C)Oc1cc(C)cc2oc(=O)c3c(c12)CCCC3 (stereo unspecified)	19%	0%	-9%	?	.
CC(=O)/C=C/c1ccccc1	7%	2%	14%	-6%	-4%
Cc1ccc(-n2c(/C=C\c3ccc(F)cc3)nc3ccccc3c2=O)cc1Cl	.	0%	.	.	.
O=C(O)[C@@H]1[C@H](C(=O)O)[C@]2(Cl)C(Cl)=C(Cl)[C@@]1(Cl)C2(Cl)Cl	3%[11.4 µM]	3.2µM*	?	9%[7.6 µM]	-2%[11.4 µM]
CC(=O)N1CC2CC(C1)c1cccc(=O)n1C2 (stereo unspecified)	.	.	-3%	.	.
O=C1Nc2ccccc2C2(CCN(CCc3ccc(C(F)(F)F)cc3)CC2)O1	?	.	16µM*	.	?
COc1cc2c(c(OC)c1OC)-c1ccc(OC)c(=O)cc1[C@H](NC(C)=O)CC2	3%	?	0%	2.5µM*	-3%
ClCCOCCCl	-16%	-2%	22%	-3%	-8%
C=CCn1c(O)c(C(C)=Nc2ccc(N(C)C)cc2)c(=O)[nH]c1=O	0%	0%	13µM*	?	4%
CN(C)CCCc1c[nH]c2ccccc12	1%[11.4 µM]	0%[11.4 µM]	17%[11.5 µM]	-6%[7.6 µM]	2%[11.4 µM]
C[C@]1(C(=O)O)[C@@H]2CC[C@@H](O2)[C@@]1(C)C(=O)O	16%	?	7.9µM*	?	9%
COC(=O)C(C)Oc1cc(C)cc2oc(=O)c3c(c12)CCC3 (stereo unspecified)	?	2%	?	7.9µM*	?
ClC1=C(Cl)C2(Cl)C3C4CC(C5OC45)C3C1(Cl)C2(Cl)Cl (stereo unspecified)	21%	?	13%	?	25µM*
C=CCN=C=S	?	1%	-12%	-4%	?
CNc1ccc2oc(C[C@H]3O[C@]4(CC[C@H]3C)O[C@H]([C@H](C)C(=O)c3ccc[nH]3)[C@H](C)C[C@H]4C)nc2c1C(=O)O	11%	?	5µM*	?	-1%
CC(=O)N(C1=NCCCS1)c1ccc(F)cc1	1.6µM*	-1%	0%	2%	?
CCC(COC(=O)c1cc(OC)c(OC)c(OC)c1)(c1ccccc1)N(C)C (stereo unspecified)	.	.	32µM*	.	.
CC(C)[C@@]1(NC(=O)[C@@H]2C[C@H]3c4cccc5[nH]cc(c45)C[C@@H]3N(C)C2)O[C@]2(O)[C@H]3CCCN3C(=O)CN2C1=O	-1%[25.6 µM]	-3%[25.6 µM]	14%[25.7 µM]	-8%[17.1 µM]	8%[25.6 µM]
COc1ccc(C[C@H]2NC[C@H](O)[C@@H]2OC(C)=O)cc1	9%	?	.	?	-5%
O[C@@H](Cc1ccncc1)C(Cl)(Cl)Cl	1%	0%	-3%	-6%	0%
C[C@H](Cc1ccc2c(c1)OC(C(=O)O)(C(=O)O)O2)NC[C@H](O)c1cccc(Cl)c1	6%	.	-19%	.	-4%
N#CSCSC#N	-14%	?	16µM*	?	?
SMILES	HEK293 cAMP ctrl	IkB sig inh	ERK AVP block	CRE Fsk mod	TSHR agonist
c1ccc(N2CCCC3(CCNCC3)C2)cc1	?	0%[11.4 µM]	-8%	2%	?
C[C@]12CN(CC[N+](C)(C)C)C[C@]1(C)[C@@H]1CC[C@@H]2O1	-4%[11.4 µM]	-1%[11.4 µM]	2%[11.5 µM]	-4%[7.6 µM]	4%[11.4 µM]
Cc1ccc(OCC(=O)Nc2ccc(Cl)cc2C(=O)c2ccccc2)c(Br)c1	.	-3%	.	.	.
O=C(CSc1ccccc1)N1CCC2(CC1)OCCO2	4%	-2%	?	13µM*	6%
N#C/C(=C\c1ccc(O)c(O)c1)C(N)=S	?	?	16µM*!	?	?
CCOC(=O)N(C)c1ccc(C(O)(C(=O)OCC)C(F)(F)F)cc1 (stereo unspecified)	?	-1%	2%	9%	?
ClC1C(Cl)C(Cl)C(Cl)C(Cl)C1Cl (stereo unspecified)	.	.	14%	.	.
CC1=CC(=O)C2=C(C)CC(O)C3C(C)C(=O)OC3C12 (stereo unspecified)	-3%	0%	?	-5%	-4%
CC(=O)c1c(O)n(C)c(=S)n(-c2ccccc2)c1=O	1µM*	-1%	-1%	17%	?
O=S(=O)(O)/C(=C\c1ccccc1)c1ccccc1 (tested in a mixture with another compound)	21%[11.4 µM]	0%[11.4 µM]	3%[11.5 µM]	4µM*	12%[11.4 µM]
COc1ccc(C(=O)c2c(C)n(CCN3CCOCC3)c3cc(I)ccc23)cc1	6.3µM*	?	1%	?	?
COc1cc2c(c(OC)c1OC)-c1ccc(O)c(=O)cc1[C@H](N)CC2	3%[25.6 µM]	0%[25.6 µM]	-7%[25.7 µM]	-9%[17.1 µM]	-23%[25.6 µM]
Clc1ccc(CO[C@@H](Cn2ccnc2)c2ccc(Cl)cc2Cl)cc1	16µM*	2%[25.6 µM]	-5%[25.7 µM]	26%[17.1 µM]	?
c1ccc(N2CCCC3(CCNCC3)C2)nc1	16µM*	2%[11.4 µM]	-20%	-2%	?
Cc1c(C(=O)c2cccc3ccccc23)c2cccc3c2n1[C@H](CN1CCOCC1)CO3	22%	?	32%	?	.
CCC(=NC1CC1)c1c(O)n(C2CCCCC2)c(=O)[nH]c1=O	14%	-3%	-13%	10µM*	.
N#CC(C#N)=Cc1cc(O)c(O)c(O)c1	?	2%	12%	-4%	?
CCC(=NC(C)c1ccccc1)c1c(O)n(C)c(=O)n(C)c1=O (stereo unspecified)	?	?	-21%	?	?
c1coc(CNc2ncnc3nc[nH]c23)c1	5µM*!	-3%	-13%	-14%	?
COc1cc2c(cc1OC)[C@@]13CCN4C=C5CCO[C@H]6CC(=O)N2[C@@H]1[C@@H]6[C@H]5C[C@H]43	-6%[11.4 µM]	1%[11.4 µM]	-1%[11.5 µM]	0%[7.6 µM]	3%[11.4 µM]
CCC(=Nc1ccc2c(c1)CCC2)c1c(O)n(C2CCCCC2)c(=O)[nH]c1=O	5%	-1%	-15%	-8%	8%
CCC1(C2=NCCN2)Cc2ccccc2O1 (stereo unspecified)	.	.	29%	.	.

Screens from PubChem.
